Screening results: PubChem, National Center for Advancing Translational Sciences (NCATS)
An excerpt weighted towards active compounds, which were near 3% of everything screened.
TRb SRC2 PPI – TRbeta-SRC2 interaction inhibition. P10828. TRbeta-SRC2 peptide binding, fluorescence polarization; receptor liganded with 1 µM T3. Potency, µM (doses to about 106 µM), inactives show at the highest dose activity change, negative = inhibition, usual class: inhibitors. 280,000 compounds, 0.065% hits;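 also: plate controls were bound peptide for no effect and peptide without receptor for full effect; nearly all actives have a fitted effect of over 50% in size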
Target sequence (P10828 whole entry, looked up): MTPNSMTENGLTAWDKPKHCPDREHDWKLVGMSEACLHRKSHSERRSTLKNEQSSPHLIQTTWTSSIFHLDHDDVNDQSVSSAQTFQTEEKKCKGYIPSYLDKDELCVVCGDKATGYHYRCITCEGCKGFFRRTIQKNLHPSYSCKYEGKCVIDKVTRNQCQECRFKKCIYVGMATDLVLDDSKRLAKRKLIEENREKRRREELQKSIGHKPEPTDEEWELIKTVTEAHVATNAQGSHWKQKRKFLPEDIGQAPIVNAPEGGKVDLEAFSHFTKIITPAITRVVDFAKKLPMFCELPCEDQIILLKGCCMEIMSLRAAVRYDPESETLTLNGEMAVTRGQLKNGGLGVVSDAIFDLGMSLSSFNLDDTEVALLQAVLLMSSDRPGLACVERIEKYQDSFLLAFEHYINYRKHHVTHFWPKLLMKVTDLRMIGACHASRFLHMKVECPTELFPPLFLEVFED
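Polarization signal, normalized between peptide-alone and full complex controls, measured compound effects on T3-liganded human TRb LBD (0.6 uM) binding 20 nM Texas Red SRC2 peptide after 5 hr.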
Tau fibril FP – blocks human tau fibril formation measured by polarization; P10636; K18 P301L tau heparin fibrillization, Alexa594 FP, 6 h; AID 1468; 280,000 compounds, 0.39% hits; Potency, µM (series often up to 57.7 µM), without a hit: at the top dose activity, negative = inhibition, usual class: inhibitors; also: nearly all actives have a fitted effect of over 55% in size
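FP of Alexa 594-tau after heparin (20 uM) induction. Substrate: human K18 P301L, 15 uM unlabeled, 0.24 uM labeled. Buffer 100 mM sodium acetate pH 7. 6 hr, 37 C.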
Tau fluor counter – counter-screen for tau fibril formation inhibitors. 280,000 compounds, 0.93% hits. tau K18 P301L Alexa594 fluorescence, heparin fibrillization. AID 1463. Potency, µM (highest dose often 57.7 µM), for the others: at the top dose activity change, negative = decrease; also: nearly all actives have a fitted effect of over 55% in size
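Human K18 P301L tau (15 uM unlabeled plus 0.24 uM Alexa 594-labeled, final) in 100 mM sodium acetate pH 7 was mixed with compound and 20 uM heparin and incubated 6 hr at 37 C.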
Tau ThT inhib – inhibitors of human tau fibril formation, thioflavin T binding; Potency, µM (doses to about 57.4 µM), without a hit: at the highest dose activity, negative = inhibition, actives largely listed as inhibitors; 270,000 compounds, 2.1% hits; recombinant tau K18 P301L (four-repeat tau fragment), heparin-induced fibrillization, ThT fluorescence; AID 1460; also: nearly all actives have a fitted effect of over 55% in size
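In this qHTS, human K18 P301L tau is incubated with compound and heparin for 6 hr at 37 C, and Thioflavin T fluorescence then reports fibril load.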
TR SRC2 fluor cs – Texas Red fluorescence interference in TRb-SRC2 counter-screen; TRb/SRC2 Texas Red total fluorescence interference; Potency, µM (series often up to 106 µM), for the others: at the top dose fluorescence change, negative = quenching; 280,000 compounds, 0.29% hits; active = well fitted curve in either direction with a large enough effect; inconclusive = small, poorly fitted or top-dose-only effect
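Flags fluorescent or light-absorbing compounds by total fluorescence, S + 2P, at 555 nm excitation and 632 nm emission. Mixture: 20 nM Texas Red SRC2 peptide, 0.6 uM human TRb LBD, 1 uM T3, 5% DMSO; compound exposure 5 h at ambient temperature.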
Numbers without * were called inactive; ? = inconclusive; nt = not tested or not shown; [ ] = dose if it differs, or a comment. Unless noted, calls follow the shape of the dose curve; as a rule, active = well fitted curve in the direction sought with a large enough effect; inconclusive = small, poorly fitted or top-dose-only effect, or another doubt; inactive = no such curve, though single readings can be large; an effect the other way counts as inactive or inconclusive. Unless noted, % is scaled to controls: 0 for no effect and ±100 for the full control effect; potency is read from the fitted curve at half-maximal effect.

SMILES	TRb SRC2 PPI	Tau fibril FP	Tau fluor counter	Tau ThT inhib	TR SRC2 fluor cs
O=C(Cn1nnc(-c2ccc(Cl)cc2)n1)NCc1ccc(F)cc1	-1%	5%	1%	5%	-4%
CCOC(=O)N1CCN(c2cc(N)c([N+](=O)[O-])cc2F)CC1	5%	-4%	-16%	4.5µM*	1%
CC(C)c1ccc(NC(=S)NCCc2c[nH]c3ccccc23)cc1	7%	2%	11µM*[quencher]	?	-1%
CCOC(=O)c1c(OCC)[nH]c2c1cc(O)c1ccccc12	4%	11%	?	14µM*	-7%
COc1ccc(-c2noc(N3CCC(C(=O)N4CCN(c5ccccc5F)CC4)CC3)n2)cc1	?	?	-10%	?	56µM*[quencher]
Cc1ccnc(NC(c2ccccc2F)c2ccc3cccnc3c2O)c1 (configuration not stated)	10%	5%	-24%	?	-22%
COC(=O)C1C(C)OC(=O)NC1c1ccccc1 (configuration not stated)	6%[11.2 µM]	-9%[11.6 µM]	-7%[11.6 µM]	-10%[11.5 µM]	-3%[11.2 µM]
O=C(N/N=C/c1c[nH]c2ccccc12)C1CC1(c1ccccc1)c1ccccc1 (configuration not stated)	10%	-3%	7.1µM*[quencher]	-11%	-2%
COc1cccc(CNC(=O)c2cnc(N3CCCCC3)c3ccccc23)c1	-7%	-1%	-20%	-12%	-4%
CCCCCCC(=O)Nc1nc(C)c(-c2csc(Nc3ccc(Cl)cc3)n2)s1	3%	0%	6.3µM*[quencher]	5µM*	2%
Cc1ccccc1OCCSc1nnc(-c2ccc([N+](=O)[O-])cc2)o1	-1%	-2%	?	?	7%
COc1ccc(NC(=O)c2ccc(NCC3CCCO3)c([N+](=O)[O-])c2)cc1 (configuration not stated)	-1%	6%	-22%	13µM*	-2%
Oc1ccc(NC(=S)N=Nc2c(O)[nH]c3ccc(Br)cc23)cc1	-2%	-2%	16µM*[quencher]	5µM*	-8%
COc1cc(OC)cc(-c2nnc(Sc3ccc(C=O)cc3[N+](=O)[O-])o2)c1	?	-13%	?	25µM*	-5%
Cc1ccc(N(CC(=O)NCCc2ccccc2C)S(=O)(=O)N(C)C)cc1	0%	-4%	-11%	0%	-2%
COc1ccc(CNC(=O)C(=O)NCC(c2ccco2)S(=O)(=O)c2cccs2)cc1 (configuration not stated)	9%	-5%	-11%	-7%	0%
COC(=O)C1CCN(Cc2ccc(OCCCN3CCN(c4ccc([N+](=O)[O-])cc4)CC3)cc2)CC1	3%	8%	-8%	4µM*	-4%
CC12C=C(/C=C/c3ccccc3)C(C)(C1)C(c1ccccc1)CC2=O (configuration not stated)	4%[11.2 µM]	0%[11.6 µM]	-4%[11.6 µM]	-6%[11.5 µM]	-3%[11.2 µM]
CCOc1ccc2noc3c2c1C(=O)c1ccccc1-3	50µM*	?	?	?	?
O=S(=O)(Nc1cccc(-c2ccc(N3CCOCC3)nn2)c1)c1ccccc1C(F)(F)F	2%	-6%	-16%	-5%	-1%
CC1=C(C(=O)Nc2ccc(Cl)cc2)C(c2ccc(C(F)(F)F)cc2)n2nnnc2N1 (configuration not stated)	-1%	22µM*	?	-6%	1%
COc1ccc2nc(NC(=O)c3nc(S(=O)(=O)Cc4ccc(C)cc4)ncc3Cl)sc2c1	-4%	-7%	?	5.6µM*	-1%
Cc1ccc(CNC(=O)C2CCN(C(=O)N3CC(C)Oc4ccc(Cl)cc43)CC2)cc1 (configuration not stated)	2%	-15%	?	?	5%
Cc1cc(NC(=O)c2ccc(Br)o2)cc(-c2nc3ccccc3o2)c1O	13%	8%	?	-21%	5%
COc1ccc(-c2cc(C(F)(F)F)nc(SCCC(=O)Nc3cccc(O)c3)n2)cc1	3%	14µM*	?	2%	5%
CCOC(=O)C1=C(Cc2ccc(C)cc2)C(=O)c2ccccc2C1=O	5%	35µM*	?	16µM*	-3%
CC1=C(c2ccc(C)c(C)c2)S(=O)(=O)N(Cc2ccc(C(=O)NCc3cccc(C)c3)cc2)C1=O	8%	3%	-5%	4%	-23%
